From PubChem BioAssay (NCI)
Compounds without any hit were thinned out: in the full panel of roughly 83,000, 20% have a hit.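 Testing used 96-well plates and a 48-hour single-concentration exposure. Example: -40 means 40% of the starting cells died.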 Values without a mark were called inactive. Calls of active or inactive are those of the source. Rule for the calls: active = growth percent below 10; inactive = the rest.

Columns and labels:
Assay in all cases: NCI-60 one-dose screen, 48 h (100 = growth as untreated, 0 = no growth, -100 = all killed)
Settings in all cases: 10 µM unless noted
[1] = tested on: SK-MEL-2 melanoma
[2] = tested on: EKVX NSCLC
[3] = tested on: SN12C renal
[4] = tested on: UO-31 renal
[5] = tested on: TK-10 renal
[6] = tested on: ACHN renal
[7] = tested on: CAKI-1 renal
[8] = tested on: A498 renal
[9] = tested on: CCRF-CEM leukemia
[10] = tested on: MOLT-4 leukemia

SMILES | growth [1] | growth [2] | growth [3] | growth [4] | growth [5] | growth [6] | growth [7] | growth [8] | growth [9] | growth [10]
COc1cc(OC)cc(C(=O)Nc2cc(-c3cccnc3)nc(NCCCN3CCOCC3)n2)c1 | 84.1% | 103% | 86.4% | 53.6% | 95.5% | 103% | 101% | 83.3% | 90.8% | 82.3%
CCN=C1C=CC(=C(c2ccc(N(CC)CC)cc2)c2ccc(N(CC)CC)cc2)c2ccccc21 | -76.3% (active) | -40% (active) | -34.2% (active) | -65.4% (active) | -51.9% (active) | -94.9% (active) | -86.3% (active) | -89.3% (active) | 1.05% (active) | -25.7% (active)
C[C@H]1[C@H](C)CC[C@]2(C(=O)O)CC[C@]3(C)C(=CC[C@@H]4[C@@]5(C)C/C(=C/c6cccnc6)[C@H](O)C(C)(C)[C@@H]5CC[C@]43C)[C@H]12 | -28.1% [100 µM] (active) | 15.8% [100 µM] | 3% [100 µM] (active) | -77% [100 µM] (active) | 8.85% [100 µM] (active) | 4.57% [100 µM] (active) | 7.71% [100 µM] (active) | 19% [100 µM] | -1.43% [100 µM] (active) | 2.42% [100 µM] (active)
Nc1nc(SCc2cccc([N+](=O)[O-])c2)c2[nH]cnc2n1 | 96% | 90.9% | 94.9% | 64.7% | 90.4% | 99.6% | 84% | 82.1% | 95% | 91.4%
COc1cc(NCc2ccccc2O)c2ncccc2c1 | 142% | 82% | 106% | 75.8% | 150% | 97.2% | 8.76% (active) | 72% | 91.5% | 88.3%
COCCCNc1nc(NC(=O)c2cc(OC)cc(OC)c2)cc(-c2cccnc2)n1 | 78.8% | 105% | 95.3% | 56.7% | 86.7% | 98.2% | 99.4% | 67.7% | 91.7% | 83.5%
CNC(=O)c1cc(Oc2ccc3nc(NC(=O)c4ccc5ncccc5c4)sc3c2)ccn1 | 86.2% | 87.5% | 92.6% | 77% | 90.5% | 102% | 89.9% | 88.3% | 91% | 94.2%
Cc1ccccc1OC(=O)c1cccc(Cl)c1 | 103% | 99.2% | 110% | 80.2% | 108% | 107% | 109% | 90.5% | 98% | -16.3% (active)
COc1cc(/C=C/C(=O)/C=C/c2ccc(-n3ccnc3)cc2)ccc1O | 106% | 97.9% | 76.6% | -25.7% (active) | 101% | 48.3% | 91.5% | 96.8% | 37.1% | 33.4%
Fc1ccc(NC(=S)c2ccccc2)cc1 | 98.3% | 97.5% | 103% | 88.9% | 94.5% | 102% | 89.8% | 72.8% | 94.6% | 99.9%
Cc1ncc(C(=O)Nc2ccc(CN3CCN(C)CC3)c(C(F)(F)F)c2)cc1C#Cc1c(N)ncc2ccc(C#N)cc12 | 39.7% | 57.5% | 32.9% | 19.3% | 37% | 12.3% | 16.1% | 6.65% (active) | 38.1% | 37.3%
CC1(C)C(=O)/C(=C\c2ccco2)C[C@]2(C)[C@H]3CC=C4[C@@H]5C[C@](C)(C(=O)O)CC[C@]5(C)CC[C@@]4(C)[C@]3(C)CC[C@@H]12 | -57.5% [100 µM] (active) | -71.4% [100 µM] (active) | -50.8% [100 µM] (active) | -95.5% [100 µM] (active) | -46.1% [100 µM] (active) | -79.9% [100 µM] (active) | -66.6% [100 µM] (active) | -89.2% [100 µM] (active) | -22.7% [100 µM] (active) | -21% [100 µM] (active)
Cn1cc(-c2noc(-c3cn(C)c4ncc(F)cc34)n2)c2ccccc21 | 93.8% | 34.3% | 33.6% | 61.7% | 38.9% | 66.3% | 47.1% | 62.9% | 78% | 77.4%
COc1cc(C(=O)/C=C/c2c(-c3ccc(F)cc3)nc3sccn23)cc(OC)c1OC | 10.1% | 49.9% | 64.6% | 22.1% | 36.5% | 28.3% | 15.1% | 48.8% | -41.9% (active) | 39.2%
CC(C)(C)c1cc(C(=O)Nc2ccc(C(=O)NCCN)cc2)cc(C(C)(C)C)c1 | 60.3% | 71.2% | 12.8% | 69.5% | 90.9% | 44.4% | 71.7% | 13.1% | 3.44% (active) | 10.9%
CN(Cc1cccc(C(F)(F)F)c1)C(=O)[C@@H](CC(=O)N1CCC(N2CCCCC2)CC1)N1C(=O)[C@@H](N2C(=O)OC[C@@H]2c2ccccc2)[C@H]1/C=C/c1ccccc1 | 100% | 89.9% | 82.6% | 83.4% | 93.6% | 100% | 91.9% | 63% | 90.6% | 58.3%
CCn1cc(-c2ccnc(NCCNS(=O)(=O)c3cccc4ccccc34)c2)c(-c2cccc(O)c2)n1 | 111% | 96.9% | 96.7% | 90.3% | 114% | 100% | 102% | 91.5% | 95% | 93.1%
CCN(CC)CCCNCc1cc(-c2ccccc2)nc2ccccc12 | 109% | 93.7% | 48% | 23.7% | 46.8% | 101% | 100% | 75.2% | 11.8% | 8.2% (active)
CC(C)CCNCC(C)(C)O | 107% | 106% | 110% | 92.3% | 104% | 107% | 99.1% | 105% | 116% | 110%
COc1cc2c(cc1OCCCN1CCN(CCCOc3cc4c(cc3OC)C(=O)N3C[C@H](F)C[C@H]3C=N4)CC1)N=C[C@@H]1C[C@@H](F)CN1C2=O | -20.5% (active) | -34.3% (active) | 25.7% | 11.8% | -52.5% (active) | 7.96% (active) | 16.9% | -55% (active) | -28.1% (active) | -16.7% (active)
C=C(C)[C@@H]1CC[C@]2(COC(=O)c3ccccc3C(=O)O)CC[C@]3(C)[C@H](CC[C@@H]4[C@@]5(C)CC[C@H](OC(=O)c6ccccc6C(=O)O)C(C)(C)[C@@H]5CC[C@]43C)[C@@H]12 | 23.8% [100 µM] | 39.5% [100 µM] | 27.8% [100 µM] | 27.7% [100 µM] | 21.8% [100 µM] | -55.6% [100 µM] (active) | 10.7% [100 µM] | -0.192% [100 µM] (active) | 46.4% [100 µM] | 39.9% [100 µM]
O=c1[nH]c2cc(Cl)c(Cl)cc2n2cc3ncccc3c12 | 112% | 82.3% | 83% | 56.9% | 94.1% | 89.7% | 59.9% | 73.6% | 52.1% | 58.8%
O=C(Nc1ccccc1)Nc1ccc(C(=O)/C=C/c2ccc(N3CCCC3)cc2)cc1 | 17.9% | 74.2% | 66.5% | 67.7% | 102% | 83.6% | 61.7% | 45.9% | 72.6% | 67.5%
CC1Cc2c(ncnc2-n2cnc3ccccc32)N(C)c2ccccc21 (stereo not given) | -6.66% (active) | 48.6% | 35.5% | 46.4% | 50% | 55.7% | 33.6% | -2.09% (active) | 13% | 23.2%
